Records with an inconclusive call do not appear. Unmarked numbers belong to inactive results. Calls come from the whole dose curve.
assay: p53 small molecule agonists, cell-based qHTS assay with human liver microsomes (AID 1963577); conditions: HCT-116 p53RE-bla with human liver microsomes, ratio, 16 h; series mostly up to 66 µM; activation: at the top concentration;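 note: p53 response element beta-lactamase reporter cells with liver microsomes plus NADPH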
Excerpt: National Center for Advancing Translational Sciences [NCATS]
Division of Preclinical Innovation [DPI]
U.S. Environmental Protection Agency [EPA]
National Institutes of Environmental Health Sciences [NIEHS]
National Toxicology Program [NTP]
U.S. Food and Drug Administration [FDA]
p53, a tumor suppressor protein, is activated following cellular insult, including DNA damage and other cellular stresses. The activation of p53 regulates cell fate by inducing DNA repair, cell cycle arrest, apoptosis, or cellular senescence. The activation of p53, therefore, is a good indicator of DNA damage and other cellular stresses. […] The activation of the reporter gene under culture conditions can be detected by fluorescence intensity.
Tox21 Assay Protocol Summary:
The p53RE-bla cells were dispensed at 4,000cells/3ul/well in 1536-well black-clear bottom plates. After the assay plates were incubated at 37 C, 5% CO2 incubator for 5 hours, 23 nL of compounds dissolved in DMSO, positive controls or DMSO only was transferred to the assay plate. Following compound addition, 3 uL of human liver microsomes (XenoTech, Kansas City, KS) at final concentration of 0.5 mg/mL and 1uL of Beta-Nicotinamide adenine dinucleotide 2-phosphate (NADPH) at final concentration of 0.5 mg/mL were transferred to the assay plate. The plates were incubated at 37 C for 16 hours. 1 uL of LiveBLAzer detection mixture was added to each well and the plates were incubated at room temperature in the dark for 2 h.
% is set by controls: 0 for no effect and ±100 for the full control effect.

SMILES	activation
CC(C)(C)NCC(O)c1cc(O)cc(O)c1 (stereo not given)	-4.57% [at 30.3 µM]
COc1ccc(/C(C)=C/C(=O)O)c(OC)c1	-1.2% [at 30.3 µM]
Clc1ccc(C(Cn2ccnc2)OCc2c(Cl)cccc2Cl)c(Cl)c1 (stereo not given)	-0.236% [at 30.3 µM]
NS(=O)(=O)Cc1noc2ccccc12	3.21% [at 30.3 µM]
Cc1ccc2sc3cccc(C)c3c2c1	0.514%
BrC(Br)C(Br)Br	-1.88%
CC(C)(C)c1nnc(NS(=O)(=O)c2ccccc2)s1	1.01% [at 30.3 µM]
CN1C(=O)CC(c2ccccc2)C1=O (stereo not given)	5.49% [at 30.3 µM]
CC(Cl)C(Cl)Cl (stereo not given)	-1.28%
O=C(c1ccccc1)c1ccc(Cl)cc1	8.02%
Nc1ncnc(Nc2ccccc2)n1	2.08% [at 30.3 µM]
CCCCCCC/C=C/C=O	-0.555%
Nc1c(CC(=O)O)cccc1C(=O)c1ccc(Br)cc1	6.4% [at 30.3 µM]
CCCCC(=O)OCC(=O)[C@H]1[C@H](C)C[C@H]2[C@@H]3C[C@H](F)C4=CC(=O)C=C[C@]4(C)[C@@]3(F)[C@@H](O)C[C@@]21C	-1.11% [at 30.3 µM]
O=C(Nc1ccc(Cl)c(Cl)c1)C1CC1	6.84% [at 30.3 µM]
CCCCCCCCCCCCCOP(=O)(O)O	0.176%
O=S(=O)(O)CCO	0.623%
CCCCCCOC(=O)C(C)C	1.85%
OCC(F)(F)F	-5.48%
CCCCCCCCCCCCCCCCCC#N	-0.559%

SMILES	activation
CC(C)C[C@H](NC(=O)OCC1c2ccccc2-c2ccccc21)C(=O)O	-4.17%
NC(=O)c1ccccc1[N+](=O)[O-]	-0.798%
CCCCCCCCC(C)=O	-0.696%
CC(C)Cc1nccs1	-0.452%
CN1CCN(CCCN2c3ccccc3Sc3ccc(Cl)cc32)CC1	-4.53% [at 30.3 µM]
c1ccc(SSc2ccccc2)cc1	-2.85%
O=C(Nc1ccccc1)c1cc([N+](=O)[O-])ccc1Cl	-10.7%
C=C1C(CCl)(CCl)C2(Cl)C(Cl)C(Cl)C1(Cl)C2(Cl)Cl (stereo not given)	-1.33%
O=C1CCCCO1	-1.55%
Nc1ccc(S(=O)(=O)Nc2ccccc2)cc1	-5.7% [at 30.3 µM]
COc1cc(CNC(=O)CCCC/C=C/C(C)C)ccc1O	0.199%
CC(=O)Nc1ccc(C)c(Cl)c1	-0.665%
CCCCCCCCCCCCCCC1CO1 (stereo not given)	1.85%
CCOC(=O)CCCCCCCCC(=O)OCC	5.61%
O=C(Nc1ccc2c(O)c(N=Nc3ccc(N=Nc4ccc(S(=O)(=O)O)cc4)cc3)c(S(=O)(=O)O)cc2c1)c1ccccc1	3.01%
O=C1c2ccccc2C(=O)C1c1ccc2ccccc2n1	-1.74% [at 30.3 µM]
OCC(O)[C@@H](O)[C@H](O)[C@H](O)CO[C@H]1O[C@H](CO)[C@@H](O)[C@H](O)[C@H]1O (stereo not given in full)	1.47%
O=C(O)CCNC(=O)c1ccccc1	0.804% [at 30.3 µM]
O=C1OC(=O)C2C3C=CC(C3)C12 (stereo not given)	-2.6%
Nc1ccc(C(=O)N2CC3CC(CN(Cc4ccccc4)C3)C2)cc1	0.954% [at 30.3 µM]

From PubChem BioAssay (Tox21)
